This is part of a sample that, as a whole, favours compounds with a hit. Of some 83,000 tested, about 20% had one in any assay.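 Single-dose data. Exposure time 48 hours. Values below 10 considered active.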 The source made the active and inactive calls.
These molecules were tested on NCI-H23 lung (assay: NCI-60 one-dose screen, 48 h (100 = growth as untreated, 0 = no growth, -100 = all killed)). Settings: 10 µM unless noted.

Row | SMILES | growth
1 | Nc1c(C(=O)Nc2c(Cl)cccc2Cl)sc2nc3c(cc12)CCCC3 | 84.1% (inactive)
2 | COc1cc2ncnc(Nc3ccc(OCc4cccc(F)c4)c(Cl)c3)c2cc1NC(=O)C1CCCC1 | 94.8% (inactive)
3 | O=C(N/N=C/c1ccccc1SSc1ccccc1/C=N/NC(=O)c1ccccc1)c1ccccc1 | 33.5% (inactive)
4 | C[C@@H]1CCCCCCCCC[C@H](O)C(=O)C[C@@H](SC[C@@H](O)C(=O)O)C(=O)O1 | 96.5% (inactive)
5 | C=C(C)[C@@H]1CC[C@]2(C)[C@H](CC=C3[C@@H]4CC(C)(C)CC[C@]4(C(=O)OC)CC[C@]32C)[C@@]1(C)CC/C(N)=N/O | 8.68% (active)
6 | C=C(C)[C@@H]1CC[C@]2(C)[C@H](CC=C3[C@@H]4CC(C)(C)CC[C@]4(C=O)CC[C@]32C)[C@@]1(C)CCCN | 86.4% (inactive)
7 | Cc1ccc(/C=C(\C#N)c2cc3ccccc3n2C)cc1 | 24.6% (inactive)
8 | N=C(N)c1ccc(S(N)(=O)=O)cc1 | 93.6% (inactive)
9 | COc1ccc(-c2cc(=O)oc3ccc(Cl)cc23)cc1F | 18.1% (inactive)
10 | CCSc1sc(-c2ccc(C)cc2)nc1[P+](c1ccccc1)(c1ccccc1)c1ccccc1 | -13.9% (active)
11 | COC(=O)[C@]12CC[C@@H](C)[C@H](C)[C@@H]1C1=CC(=O)[C@@H]3[C@@]4(C)C[C@@H](O)[C@H](O)[C@@]5(C)COC(=C45)C[C@@]3(C)[C@]1(C)CC2 | 76.9% (inactive)
12 | O=S(=O)(NCCNc1cc(-c2cn(-c3ccccc3)nc2-c2cccc(O)c2)ccn1)c1ccc(Br)cc1 | 39.4% (inactive)
13 | Brc1ccc2[nH]cc(-c3nc(-c4c[nH]c5ncccc45)cs3)c2c1 | 47% (inactive)
14 | Cc1ccc(-c2ccc(Nc3ccccc3)nn2)cc1S(N)(=O)=O | 96.2% (inactive)
15 | Cn1c2c(Cl)c(Cl)ccc2c2c(C#N)c[nH]c(=O)c21 | 91% (inactive)
16 | C/C(=N/NC(N)=S)C(=O)O | 101% (inactive)
17 | CCCCC[C@H]1C/C=C2/C(=O)C=C[C@@H]2C/C=C\CCCC(=O)O[C@@H](CCCCC)C/C=C2/C(=O)C=C[C@@H]2C/C=C\CCCC(=O)O1 | -72.7% (active)
18 | C#CCn1c(C)cc(C)c(C#N)c1=O | 107% (inactive)
19 | N#CC1C(=N)Cc2ccccc2-c2ccccc21 (stereo not drawn) | 57.1% (inactive)

Row | SMILES | growth
20 | Cc1cc(N2CCCCC2)nc(N(CCNc2ccnc3cc(Cl)ccc23)Cc2ccco2)n1 | 9.31% (active)
21 | C[C@@H](C(=O)O)c1ccc2c3cc(Cl)ccc3n(Cc3cc(=O)oc4ccc(Cl)cc34)c2c1 | 95.6% (inactive)
22 | C=C1C(=O)O[C@H]2[C@H]1CC/C(COC(=O)NCc1cc3ccccc3[nH]1)=C\CC[C@@]1(C)O[C@@H]21 | 35.8% (inactive)
23 | CCOC(=O)N1CCN(CCCCOc2ccc(C(C)(C)CC)cc2)CC1 | 89.4% (inactive)
24 | OCC(CO)(CCl)CCl | 93.2% (inactive)
25 | COc1ccc(-c2cc(/C=C/C(=O)c3ccc(N)cc3)[nH]n2)cc1 | 27.3% (inactive)
26 | CC(C)(C)c1nc(-c2ccc(O)c(O)c2)cs1 | 68.8% (inactive)
27 | Brc1ccc(Cn2nnnc2-c2ccn(-c3ccccc3)n2)cc1 | 62.3% (inactive)
28 | COC(=O)C(Cc1ccccc1)n1cc(COc2nc(Cl)nc(Nc3ccc(Cl)cc3)n2)nn1 (stereo not drawn) | 92.5% (inactive)
29 | COc1cccc(-c2nn(-c3ccccc3)cc2-c2ccnc(NCCNS(=O)(=O)c3ccccc3)c2)c1 | 39.5% (inactive)
30 | Nc1c(C(=O)Nc2cccc3ccccc23)sc2nc3c(cc12)CCCC3 | 23.1% (inactive)
31 | Cn1cc(-c2csc(-c3cn(CCN)c4ccc(F)cc34)n2)c2cccnc21 | 72.4% (inactive)
32 | COc1ccc(NC(=S)N/N=C/c2ccccc2SSCCC(=O)OC[C@H]2O[C@H](O)[C@H](O)[C@@H](O)[C@@H]2O)cc1 | 67.2% (inactive)
33 | c1ccc(-c2nc(Nc3ccc(-c4nc5ccccc5[nH]4)cc3)nc(N3CCOCC3)n2)cc1 | -59.1% (active)
34 | COc1cnc2c(c1)C(=O)c1c-2n(CCCNC2=NCCS2)c(=O)c2cc([N+](=O)[O-])ccc12 | -47.1% (active)
35 | OCCNc1nc(Nc2ccc(Cl)c(Cl)c2)nc2ccccc12 | 54.5% (inactive)
36 | Oc1ccc(CCC2CCCC(CCc3ccc(OCCF)cc3)N2)cc1 (stereo not drawn) | 87.3% (inactive)
37 | Cc1ccsc1-c1ccc2c(c1)COC2(CCCN(C)C)c1ccc(F)cc1 (stereo not drawn) | 70.6% (inactive)
38 | COc1ccc(NC(=O)c2ccoc2COc2ccccc2)cc1 | 95.7% (inactive)

Source: PubChem BioAssay (NCI)
